Screening data deposited in PubChem by National Center for Advancing Translational Sciences (NCATS).
Rows were chosen to be rich in hits. Some 10% of all compounds tested hit in one or more screens of this group.
Pf growth 96h: Primary qHTS for delayed death inhibitors of the malarial parasite plastid, 96 hour incubation; P. falciparum luciferase reporter growth, 96 h; 6.9% of 320,000 active; Potency, µM (series often up to 28.7 µM), for the others: at the highest dose activity change, negative = inhibition, actives largely listed as inhibitors; AID 504834, 2011; note: % is set by controls: 0 for no effect and ±100 for the full control effect
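96 h incubation, 37 C, 5% CO2, of luciferase-reporter P. falciparum-infected RBCs (2% hematocrit, 0.05% parasitemia final) with test compounds; endpoint luminescence.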
NS1 inh: qHTS Assay for Inhibitors of Influenza NS1 Protein Function. Potency, µM (titrated, usually from 46.1 µM), inactives show top-dose activity, positive = more growth. 0.4% of 270,000 active. AID 2326, 2010; calls by dose curve; note: actives are rising curves; nearly all actives have a fitted effect of over 50% in size
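A cell-based growth assay was used: compounds that relieve NS1-induced slow growth of budding yeast raise OD600. Assay medium was yeast nitrogen base with ammonium sulphate and -URA supplement, pH 6.0, with 2% galactose.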
Pf growth 48h: Primary qHTS for delayed death inhibitors of the malarial parasite plastid, 48 hour incubation. P. falciparum luciferase growth in erythrocytes, 48 h. Potency, µM (titrated, usually from 28.7 µM), for inactives: at the highest dose activity change, negative = inhibition, usual class: inhibitors. 5.9% of 310,000 active. AID 504832, 2011; note: % is set by controls: 0 for no effect and ±100 for the full control effect
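First compound was added to culture medium, then infected red cells at 0.1% parasitemia and 2% hematocrit (final). After incubation at 37 C under 5% CO2, luciferase detection reagent was dispensed and light output recorded.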
SARS PLP yeast: qHTS of Yeast-based Assay for SARS-CoV PLP; Potency, µM (top dose mostly 32.9 µM), inactives show at the highest dose activity, positive = growth rescue, hits mostly activators; S. cerevisiae expressing SARS-CoV PLpro, growth rescue; 0.19% of 330,000 active; calls by dose curve; note: 0% is about no effect; nearly all actives have a fitted effect of over 55% in size
* = called active by the depositor; ? = inconclusive; / = no result shown; [ ] = remark or other dose. Unless noted, calls come from the whole dose curve; as a rule, active = well fitted inhibition curve with a large enough effect; inconclusive = small, poorly fitted or top-dose-only effect, or another doubt; inactive = no such curve, though single readings can be large or run the other way. Potency is the fitted concentration of half-maximal effect.

SMILES | Pf growth 96h | NS1 inh | Pf growth 48h | SARS PLP yeast
O=C(C[n+]1ccccc1)c1ccc(-c2ccccc2)cc1 | 10.3% | / | 29.8% | -2.2%
O=C(CSc1nc2ccccc2c(=O)[nH]1)Nc1ccc(C(=O)O)cc1 | 21.1% | / | 39.7% | 1.9%
CN(C)Cc1nsc(N(C)C)n1 | / | -0.7% | / | /
CNC(=O)c1ccc(NC(=O)CC23CC4CC(CC(C4)C2)C3)cc1 | -10.7% | -1.1% | -18.8% | -0.4%
O=C(CCCc1c[nH]c2ccccc12)NCc1ccccc1C(F)(F)F | 48.9% | -8.4% | -0.5% | 0.3%
CC(=O)Oc1ccc2ccccc2c1C(NC(=O)C(C)C)c1cccc([N+](=O)[O-])c1 (stereo not drawn) | / | -5.7% | 1.85µM* | 2.0%
CCS(=O)(=O)c1nc(S(=O)(=O)c2ccc(C)cc2)c(N2CC(C)OC(C)C2)s1 (stereo not drawn) | 14.7µM* | -24.5% | -17.8% | -3.5%
COc1ccc(-c2cc(=O)oc3cc(OC(C)C(=O)NC4CC4)ccc23)cc1 (stereo not drawn) | 2.94µM* | -2.0% | ? | 4.0%
Cc1cccc(N2CCN(C(=O)CCCSc3nc4ccccc4[nH]3)CC2)c1C | 9.28µM* | -13.4% | ? | -23.1%
O=C(NC1CCCCC1)C(c1ccc2ncccc2c1)N(Cc1ccc(F)cc1)C(=O)c1cccs1 (stereo not drawn) | 10.4µM* | 18.3% | 8.28µM* | -0.8%
C=CCNC(=S)N1CCC(Cc2ccccc2)CC1 | 11.7µM* | -72.1% | ? | 0.3%
COc1cc2c(cc1OC)C(=O)N1[C@H]3c4ccccc4OC[C@@H]3[C@H](c3ccccc3)[C@]1(C)C(=O)N2 | ? | / | ? | 1.5%
CC(C)c1nc2sc3c(NCc4ccccc4)ncnc3c2c2c1COC(C)(C)C2 | 9.28µM* | 8.7% | / | -0.9%
O=C(NCc1ccccn1)c1cc(-c2ccccc2Cl)nc2ccccc12 | ? | 2.3% | 9.28µM* | 2.3%
Cc1ccc(S(=O)(=O)NNC(=O)c2ccc(NC(=O)C3CC3)cc2)cc1 | ? | -0.8% | 16.6% | -5.2%
CCCn1c(NC(=O)c2ccc(Br)cc2)nc2ccccc21 | 2.94µM* | 1.7% | / | -2.5%
COc1ccc(-c2cc(=O)oc3cc4occ(C)c4cc23)cc1 | 0.828µM* | 1.6% | ? | -1.7%
N/C(CCS(=O)(=O)c1ccc(Cl)cc1)=N\OC(=O)c1ccc(Cl)cc1 | ? | 10.1% | ? | 0.3%
COc1ccc(CNC(=O)c2ccc(Cn3nc(C)c([N+](=O)[O-])c3C)o2)cc1 | 36.4% | -59.6% | ? | -6.5%
C/C(CC1CC(C)(C)OC1=O)=N\NC(N)=S (stereo not drawn) | -12.1% | 6.7% | 27.2% | 22.7%
Cc1ccc(C2=NN(C(=O)CCl)C(c3ccco3)C2)o1 (stereo not drawn) | 6.57µM* | -3.8% | 10.4µM* | 3.2%
COc1cccc(/C=N/NC(=O)Cn2nc(C)c([N+](=O)[O-])c2C)c1O | ? | 21.9% | 11.7µM* | 15.5%
CCOC(=O)c1[nH]c(C)c(C(=O)OCC)c1C | 44.7% | -86.7% | / | -6.7%
Clc1cccc(Cl)c1CSc1cc2c(nn1)-c1ccccc1CC2 | 16.7% | 4.2% | -0.3% | -1.6%
Cc1cc(=O)oc2c(C)c(OCC(=O)Nc3cccnc3)ccc12 | -23.8% | 5.3% | ? | 3.8%
SMILES | Pf growth 96h | NS1 inh | Pf growth 48h | SARS PLP yeast
O=C(Nc1cccc(F)c1)Nc1ccc2c(c1)CCC2 | 1.65µM* | -3.9% | -7.6% | -1.1%
CN(C)CCNC(=O)C(=O)c1c(-c2ccccc2)cc2ccccn12 | -3.8% | / | -3.0% | 1.1%
CC1(C)CC(=O)C(Sc2ccccc2[N+](=O)[O-])=C(O)C1 | -9.8% | 14.8% | 3.5% | 10.8%
CCOC(=O)C1CCN(S(=O)(=O)c2cc(Br)cc3c2N(C(=O)C2CC2)CC3)CC1 | -0.8% | -72.0% | 8.28µM* | -18.8%
COc1ccc(Nc2nc(N3CCCCC3)c3ccccc3n2)cc1 | 4.65µM* | -207.0% | 7.38µM* | -14.5%
COc1c(Cl)cc(Cl)cc1C(=O)Nc1ccc(C(=O)O)cc1 | -18.5% | -21.7% | 11.5% | 10.5%
O=C(COC(=O)C1(c2ccccc2F)CCCC1)N1CCNC1=O | 4.5% | / | ? | 0.7%
O=C(O)CCN1CC2([N+](=O)[O-])C=CC(=O)C([N+](=O)[O-])(C1)C2CC(=O)c1ccccc1 (stereo not drawn) | 3.5% | 28.1% | -4.1% | 2.7%
CN(C)c1cccc(C(=O)N2CCCC(CCC(=O)NCc3ccccc3F)C2)c1 (stereo not drawn) | ? | -5.3% | 3.29µM* | -5.3%
COc1ccc(CS(=O)c2nc(C)cc(C)c2S(C)(=O)=O)cc1 (stereo not drawn) | 29.8% | / | 11.7µM* | -0.4%
Cc1cccc(C(=O)OC(C)C(=O)Nc2ccc(S(=O)(=O)Nc3ncccn3)cc2)c1C (stereo not drawn) | 2.9% | / | -1.9% | -6.1%
COc1ccc(C(C(=O)NC2CCCC2)N(Cc2ccccc2)C(=O)c2nsc(Cl)c2Cl)cc1 (stereo not drawn) | ? | 1.2% | ? | -11.4%
CC(C)C[C@H](NC(=O)c1[nH]cnc1C(=O)N[C@@H](C)c1ccccc1)C(=O)OCc1ccccc1 | 5.86µM* | 16.3% | 8.28µM* | -0.3%
Cc1ccc(-c2csc(NC(=O)c3cccc(S(=O)(=O)N4CCN(C)CC4)c3)n2)cc1 | 7.38µM* | -31.1% | 10.3% | 1.9%
COc1ccc(S(=O)(=O)N(C)c2nc3ccccc3n3c(CC(C)C)nnc23)cc1 | ? | -0.4% | ? | 3.3%
CC(=O)Nc1ccc(Nc2nc(C(F)(F)F)nc3c2nnn3Cc2ccccc2Cl)cc1 | ? | 14.5% | 0.0% | 17.7%
O=C(COc1ccc(Cl)cc1)Nc1ccc(C(=O)O)cc1NC(=O)COc1ccc(Cl)cc1 | 3.5% | 3.0% | 63.0% | ?
COc1ccccc1CNS(=O)(=O)c1cc(-c2cc(C)no2)ccc1C(C)C | -12.2% | -30.9% | ? | /
Cc1cc2c(cc1C)N(C(=O)CSC1=NCCS1)C(C)(C)c1ssc(=S)c1-2 | 2.62µM* | ? | 6.57µM* | -6.8%
O=C(/C=C/c1ccc(Cl)cc1)Nc1ccccc1N1CCOCC1 | 14.7µM* | -32.4% | 33.9% | -5.5%
COc1ccc(CN2C(=O)c3cccnc3C2=O)cc1S(=O)(=O)NC1CCCCC1 | 13.1µM* | -4.9% | 22.1% | -1.5%
Cc1cc(C(=O)Nc2c(F)cc(F)cc2Br)n(-c2ccccc2)n1 | 5.8% | -1.8% | 0.8%[0.00184 µM] | -1.9%
CCCCNC(=O)c1ccc2c(c1)C(=O)N(Cc1ccncc1)C2=O | -2.6% | -9.4% | 27.0% | 2.5%
NC1=NC2=C(CCCC2)C2(CCCCC2)S1 | 212.9% | -10.3% | 13.1µM* | 6.2%
